TRb SRC2 PPI – disrupts binding of human TR beta to SRC2; P10828; TRbeta-SRC2 peptide binding, fluorescence polarization; receptor liganded with 1 µM T3; Potency, µM (highest dose often 106 µM), most hits filed as inhibitors; 280,000 compounds, 0.065% hits; AID 1469; further: nearly all actives have a fitted effect of over 50% in size
Target sequence (P10828 whole entry, looked up): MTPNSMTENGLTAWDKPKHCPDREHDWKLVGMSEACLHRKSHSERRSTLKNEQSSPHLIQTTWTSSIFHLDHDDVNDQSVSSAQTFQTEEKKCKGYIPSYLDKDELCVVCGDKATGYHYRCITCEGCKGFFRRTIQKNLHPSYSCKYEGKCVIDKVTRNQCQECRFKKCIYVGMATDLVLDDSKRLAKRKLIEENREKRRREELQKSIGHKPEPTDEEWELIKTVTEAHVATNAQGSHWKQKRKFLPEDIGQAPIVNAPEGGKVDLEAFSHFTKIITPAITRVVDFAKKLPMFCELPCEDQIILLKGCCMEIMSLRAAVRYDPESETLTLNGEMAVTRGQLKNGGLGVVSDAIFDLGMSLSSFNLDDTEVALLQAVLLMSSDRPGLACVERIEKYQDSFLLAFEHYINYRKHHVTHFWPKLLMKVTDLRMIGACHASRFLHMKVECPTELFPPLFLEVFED
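Assay buffer: 20 mM Tris-HCl, 100 mM NaCl, 10% glycerol, 1 mM EDTA, 0.01% NP-40, 1 mM DTT, 1 uM T3, 5% DMSO; TRb LBD 0.6 uM, Texas Red SRC2 20 nM; FP after 5 hr.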
Tau ThT inhib – inhibitors of human tau fibril formation, thioflavin T binding; AID 1460; recombinant tau K18 P301L, heparin-induced fibrillization, ThT fluorescence; 270,000 compounds, 2.1% hits; Potency, µM (doses to about 57.4 µM), actives largely listed as inhibitors; further: nearly all actives have a fitted effect of over 55% in size
Target sequence (P10636 561-689 P618L limits assumed): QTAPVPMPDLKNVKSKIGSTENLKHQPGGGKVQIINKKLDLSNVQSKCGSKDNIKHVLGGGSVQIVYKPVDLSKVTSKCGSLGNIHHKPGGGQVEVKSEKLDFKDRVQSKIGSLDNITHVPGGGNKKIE
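Using a mix of unlabeled (15 uM) and Alexa 594-labeled (0.24 uM) tau K18 P301L, heparin-triggered fibrillization over 6 hr at 37 C was scored by ThT fluorescence.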
TexasRed fluor – counter-screen for TRb-SRC2 inhibitors: fluorescence interference; TRb/SRC2 Texas Red total fluorescence interference; AID 1479; 280,000 compounds, 0.29% hits; Potency, µM (doses to about 106 µM); active means well fitted curve in either direction with a large enough effect; inconclusive means small, poorly fitted or top-dose-only effect
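Flags fluorescent or light-absorbing compounds by total fluorescence, S + 2P, at 555 nm excitation and 632 nm emission. Mixture: 20 nM Texas Red SRC2 peptide, 0.6 uM human TRb LBD, 1 uM T3, 5% DMSO; compound exposure 5 h at ambient temperature.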
Tau FP inhib – blocks human tau fibril formation measured by polarization; K18 P301L tau heparin fibrillization, Alexa594 FP, 6 h; Potency, µM (top dose mostly 57.7 µM), most hits filed as inhibitors; 280,000 compounds, 0.39% hits; AID 1468; further: nearly all actives have a fitted effect of over 55% in size
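Human K18 P301L fragment (15 uM unlabeled plus 0.24 uM Alexa 594-labeled) in 100 mM sodium acetate pH 7 with compound, aggregation induced by 20 uM heparin for 6 hr at 37 C. ThT (30 uM) added for 1 hr, then Alexa 594 FP read.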
Tau fluor cs – counter-screen for tau fibril formation inhibitors. tau K18 P301L Alexa594 fluorescence, heparin fibrillization. Potency, µM (highest dose often 57.7 µM). 280,000 compounds, 0.93% hits; further: nearly all actives have a fitted effect of over 55% in size
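Human tau K18 P301L (15 uM unlabeled, 0.24 uM Alexa 594-labeled) in 100 mM sodium acetate pH 7 with 20 uM heparin, 6 hr at 37 C. ThT 30 uM added, 1 hr ambient; Alexa 594 FP and total fluorescence read at 555/632 nm.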
Numbers stand for hits; – = inactive; ? = inconclusive; · = not tested or not shown; ! = not active in a repeat; [ ] = remark or other dose. Hits are enriched below; roughly 3% of the tested compounds scored in any of these assays. Unless noted, the call rests on the fitted dose curve; in most records, active means well fitted curve in the direction sought with a large enough effect; inconclusive means small, poorly fitted or top-dose-only effect, or another doubt; inactive means no such curve, though single readings can be large; an effect the other way counts as inactive or inconclusive.

SMILES	TRb SRC2 PPI	Tau ThT inhib	TexasRed fluor	Tau FP inhib	Tau fluor cs
Cc1nc(S/C(=C/c2ccc(-c3cc(Cl)ccc3C)o2)C(=O)O)n[nH]1	–	11.2µM	–	–	–
COc1cccc(NC(=O)CC2Nc3cc(C)c(C)cc3NC2=O)c1 (stereo unspecified)	–	?	–	–	?
OC1CCC(C2CCCCC2)CC1 (stereo unspecified)	–	·	–	·	·
BrC(=C\c1ccccc1)/C=N/N1CCN(c2ccccc2)CC1	–	20µM	–	?	?
O=C(Cc1ccccc1)NC1CC(=O)N(c2ccccc2)C1 (stereo unspecified)	–	–	–	–	–
CCc1ccc(NC(=O)CC2C(=O)NCCN2C(=O)c2ccccc2OC)cc1 (stereo unspecified)	–	–	8.9µM[quencher]	–	–
COc1ccccc1N=C1SC(C(=O)Nc2cccc(Cl)c2Cl)C(N)=C1C(N)=O (stereo unspecified)	–	25.1µM	–	?	17.8µM[quencher]
O=C(N/C=C/c1ccccc1)Nc1ccc(Cl)cc1	–	?	–	?	5µM[quencher]
CCC(C)Nc1nc(N)c([N+](=O)[O-])c(Nc2cc(OC)ccc2OC)n1 (stereo unspecified)	–	16µM	–	–	18µM[quencher]
N#Cc1cccc(NC(=O)COC(=O)c2ccccc2Sc2ccccc2C#N)c1	–	–	–	16µM	?
C#CCOc1c(Br)cc(C2C(C(=O)OC)=C(C)NC3=C2C(=O)c2ccccc23)cc1OCC (stereo unspecified)	–	6.3µM	–	?	3.5µM[quencher]
CC1(OC(=O)C2CCCC2)C(=O)C=C2C=C(c3ccsc3)N(CCCCO)C=C2C1=O (stereo unspecified)	–[11.2 µM]	?	–[11.2 µM]	–[11.6 µM]	–[11.6 µM]
C[C@@H](C1[C@@H](O)CC2C3C=CC4C[C@@H](O)CC[C@]4(C)[C@H]3CC[C@@]21C)[C@@H]1CCCCN1 (stereo partly specified)	–	–	–	–	–
O=C(O)c1ccc(N/N=C/c2cccc3cccnc23)cc1	–	·	–	–	–
CN1CCS/C1=C/C=C1\SC(=S)N(CC(=O)O)C1=O	–	16µM	–	–	–
CCOc1ccc(C2=Cc3cc(OC)c(OC)cc3C(=C(Cl)Cl)O2)cc1	28µM	18µM	–	?	?
CCOc1ccc(NC(=O)OC(C)C)cc1OCC	–	·	–	·	·
Cc1ccc(NCC(=O)c2ccc([N+](=O)[O-])cc2)cc1	–	18µM	–	?	?
CCCNC(=O)OC[C@@H]1O[C@H](CCON=C(C)C)C=C[C@@H]1Oc1ccc(OC)cc1	–[11.2 µM]	–[11.5 µM]	–[11.2 µM]	–[11.6 µM]	–[11.6 µM]
COc1cc2c3c(c1)/C(=C1/SC(NC(C)=O)=NC1=O)C(=O)N3C(C)(C)C=C2C	–	16µM	–	?	14µM[quencher]
COc1ccc(OC)c(NC(=S)NCc2cccs2)c1	–	–	–	–	–
CC(C)C(=O)N(c1cc2sc(=O)oc2c2ccccc12)S(=O)(=O)c1cccs1	–	16µM	–	?	?
CC(C)(C)N1C(=O)[C@H]2[C@H]3[C@H](O)[C@H](O)C/C(=N/OCc4ccccc4)[C@H]3CC[C@@H]2C1=O	–[11.2 µM]	–[11.5 µM]	–[11.2 µM]	–[11.6 µM]	–[11.6 µM]
CC(=O)OC[C@H]1O[C@@H](O/N=C(\C)CCC(=O)OC[C@@H]2O[C@H](C#Cc3ccccc3)C=C[C@@H]2Oc2ccc(C)cc2)[C@H](OC(C)=O)[C@@H](OC(C)=O)[C@H]1OC(C)=O	–[11.2 µM]	–[11.5 µM]	–[11.2 µM]	–[11.6 µM]	–[11.6 µM]
O=C(Nc1cccc(C(F)(F)F)c1)c1cccnc1NCCc1ccccc1	–	–	–	14.1µM	?
SMILES	TRb SRC2 PPI	Tau ThT inhib	TexasRed fluor	Tau FP inhib	Tau fluor cs
Clc1cccc(N/N=C(\Cc2nc3ccccc3[nH]2)c2ccccc2)c1	–	?	–	?	7.1µM[quencher]
Cc1cccc(NC(=O)c2nc[nH]c2C(=O)N[C@@H](C)C(=O)OCc2ccccc2)c1	–	–	–	14µM	?
O=C1/C(=C\c2cccnc2)Sc2ccccc21	–	?	–	–	–
Oc1ccc2ccccc2c1N=Nc1ccccc1F	–	16µM	–	–	?
CC(C)(C)NC(=O)C1CCN(c2nc3ccccc3nc2C(F)(F)F)CC1	–	–	–	–	–
O=C(O)Cc1cccc(OCCCN(Cc2cccc(C(F)(F)F)c2Cl)CC(c2ccccc2)c2ccccc2)c1	–	?	–	?	–
COc1cc(NC(=O)Nc2cccc([N+](=O)[O-])c2)cc(OC)c1	–	?	–	?	14µM[quencher]
C/C(=N/Nc1ccc(F)cc1)c1ccc(Cl)s1	–	?	–	–	14µM[quencher]
CCOC(=O)c1cc(S(=O)(=O)Nc2ccc(Br)c(C)c2)[nH]n1	–	–	–	–	?
CC(=O)Nc1nc(S(=O)(=O)c2ccc(C)cc2)c(Cl)s1	–	–	–	–	–
CCOC(=O)CN1C(=O)S/C(=C/c2ccc(OC)c([N+](=O)[O-])c2)C1=O	–	–	–	–	–
Cc1ccccc1C1C2=C(Nc3[nH]n(-c4ccccc4)c(=O)c31)c1ccccc1C2=O (stereo unspecified)	–	14.1µM	–	–	?
Cc1ccc(N2C(=O)CSCC2=O)cc1	–	–	–	–	–
COc1ccc(CCNC2=C(Cl)C(=O)N(CCc3ccc(OC)c(OC)c3)C2=O)cc1OC	–	–	–	–	–
CC1(OC(=O)c2cccs2)C(=O)C=C2C=C(c3ccsc3)OC=C2C1=O (stereo unspecified)	–	–	–	?	–
Cc1cccc(C)c1NC(=O)CCC(=O)N1Cc2ccccc2Oc2ncccc21	–	–	–	–	–
Cn1nnnc1SCCCNCc1ccccc1OCc1ccccc1F	–	–	–	–	–
S=C(Nc1cccnc1)Nc1cccc2cnccc12	–	13µM	–	?	–
COc1ccc2c(c1)O[C@H](c1cccc(C(F)(F)F)c1)[C@@H](O)C2=O	–[11.2 µM]	–[11.5 µM]	–[11.2 µM]	–[11.6 µM]	–[11.6 µM]

Assay outcomes deposited in PubChem BioAssay by National Center for Advancing Translational Sciences (NCATS).
